Only some compounds are listed: those with a hit (about 3.5% of all), similar ones and a draw of the others.
TEAD-YAP block – TEAD-YAP interaction inhibition | HEK-TIYL cells, TEAD-Gal4/YAP UAS-luciferase luminescence | inhibition, % at 9.12 µM | hit rate 1.4% among 640,000; in the data active = inhibition above about 32%
MITF primary – human MITF inhibition, primary screen | O75030 | AlphaScreen MITF homodimerization, bead proximity signal | inhibition, % at 2.6 µM | hit rate 0.91% among 650,000 | AID 1259374; in the data active = inhibition above about 50%
GPR151 ag – activators of human GPR151. Q8TDV0. hit rate 1% among 650,000. PathHunter beta-arrestin GPR151 cells, luminescence. activation, % at 11.2 µM; in the data active = activation above about 4.9%
FBW7 act – activators of human E3 ligase FBW7 | Q969H0 | AlphaScreen FBW7–phospho-cyclin E peptide binding, activator screen | normalized activity (activation), % at 26.1 µM | hit rate 0.13% among 650,000 | AID 1259310; in the data active = normalized activity above about 1.9%;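 note: purified mutant Fbw7 with reduced substrate affinity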
Target sequence (Q969H0 whole entry, looked up): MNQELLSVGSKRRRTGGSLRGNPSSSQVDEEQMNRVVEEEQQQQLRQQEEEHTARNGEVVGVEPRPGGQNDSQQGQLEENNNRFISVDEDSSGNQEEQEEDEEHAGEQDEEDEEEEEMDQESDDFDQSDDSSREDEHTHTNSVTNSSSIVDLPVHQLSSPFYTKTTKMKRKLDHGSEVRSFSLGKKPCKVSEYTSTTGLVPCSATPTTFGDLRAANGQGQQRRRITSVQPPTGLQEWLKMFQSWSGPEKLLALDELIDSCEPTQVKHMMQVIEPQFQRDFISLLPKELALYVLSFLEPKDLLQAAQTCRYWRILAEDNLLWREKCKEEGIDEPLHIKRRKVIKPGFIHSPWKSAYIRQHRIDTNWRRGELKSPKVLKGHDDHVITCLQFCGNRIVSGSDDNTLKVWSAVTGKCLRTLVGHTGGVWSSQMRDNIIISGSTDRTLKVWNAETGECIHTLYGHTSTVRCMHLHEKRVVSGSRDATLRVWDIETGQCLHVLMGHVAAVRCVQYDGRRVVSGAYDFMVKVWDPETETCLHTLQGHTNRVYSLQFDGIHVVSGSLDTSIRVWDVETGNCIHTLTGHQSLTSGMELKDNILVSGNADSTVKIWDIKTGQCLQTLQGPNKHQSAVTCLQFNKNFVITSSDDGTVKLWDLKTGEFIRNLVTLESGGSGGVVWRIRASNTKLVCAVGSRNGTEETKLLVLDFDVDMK
GPR151 conf act – confirmation of human GPR151 activators | shares compounds with GPR151 ag | GPR151 PathHunter beta-arrestin cells, luminescence, 90 min; % of EA-reagent control over plate median | activation, % at 11.2 µM | AID 1508609 | 6,700 tested, under 10 active;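 active = mean percent activation across replicates above the confirmation screen cutoff of 4.91%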
GPR119 counter – counter-screen for GPR151 activators: effect on human GPR119 | shares compounds with GPR151 ag | GPR119 PathHunter beta-arrestin cells, luminescence, 90 min; 0 = compound-well median, 100 = enzyme-acceptor control | activation, % at 11.2 µM | hit rate 0.3% among 6,700 | AID 1508611;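 active = mean percent activation in the counterscreen above 29.09%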;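 note: counterscreen on off-target GPR119 to flag nonselective hits from the GPR151 activator screen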
Large screens that a line does not name were inactive (follow-up assays come after a bar, where shown).

COc1ccc(CCNC(=O)CSc2nc3ccccc3c(=O)n2NC(=O)Cc2ccccc2)cc1OC	none
COc1ccccc1CCNCc1c(C(=O)O)n(C)c2cc(C)ccc12	GPR151 ag 9.8 | GPR151 conf act inactive | GPR119 counter inactive
Cc1cccc(NCc2nnc3n2CCCCC3)c1	none
COc1ccc(-c2c(C#N)c(SCC(=O)Nc3cccc(Cl)c3)nc(C)c2C(=O)Nc2ccc(Cl)cc2)cc1	none
CCOC(=O)Cn1c(=NC(=O)c2cc(=O)c3ccccc3o2)sc2cc(OC)ccc21	none
CC(C)(C)NC(=O)Cn1nc(C(=O)O)c2ccccc2c1=O	GPR151 ag 5.9 | GPR151 conf act inactive | GPR119 counter inactive
CN(C)C(=O)c1cc(CNCc2cccc(Cl)c2)cc(NC(=O)c2ccccn2)c1	none
CCOc1ccc(NS(=O)(=O)c2ccc(CN3C(=O)c4cccnc4C3=O)cc2)cc1	none
O=C(CCn1nc(-c2ccccc2)c2ccccc2c1=O)NCc1ccccc1	GPR151 ag 18 | GPR151 conf act inactive | GPR119 counter inactive
CC(C)COCC(O)CCC(=O)NNC(=S)Nc1ccccc1 (centres undefined)	GPR151 ag 6.5 | GPR151 conf act inactive | GPR119 counter inactive
CC(=O)c1ccc(NC2=C(N3CCOCC3)C(=O)c3ccccc3C2=O)cc1	none
O=S(=O)(c1ccccc1)N1N=C(c2ccccc2)CC1c1ccco1 (centres undefined)	GPR151 ag 5.4 | GPR151 conf act inactive | GPR119 counter inactive
COCCNCC(=O)Nc1nnc(C)s1	none
COCCn1c(-c2ccc(C)cc2)csc1=Nc1ccccc1	none
COc1ccc(C(=O)N2CCN(Cc3cc(OC)c(OC)c(OC)c3)CC2)cc1OC	none
CC(C)/C(=N\NC(N)=S)c1ccccc1	GPR151 ag 6.5 | GPR151 conf act inactive | GPR119 counter inactive
O=C(NCC1CCCN1S(=O)(=O)c1ccccc1)C(=O)NC1CCCCC1 (centres undefined)	GPR151 ag 21 | GPR151 conf act inactive | GPR119 counter inactive
Cc1ccc(CCC(=O)Nc2ccc([N+](=O)[O-])cc2Cl)o1	GPR151 ag 5.2 | GPR151 conf act inactive | GPR119 counter inactive
Cc1cc2n(n1)C(c1cccc(O)c1)Nc1ccccc1-2 (centres undefined)	GPR151 ag 7.9 | GPR151 conf act inactive | GPR119 counter inactive
FC(F)(F)c1ccc(Cn2cnc3c(NC4CCN(Cc5ccccc5)CC4)nc(-c4csc5ccccc45)nc32)cc1	GPR151 ag 7.0 | GPR151 conf act inactive | GPR119 counter inactive
COc1ccc(S(=O)(=O)Nc2cc3sc(=O)oc3cc2C)cc1	none
NC(=O)c1ccccc1NC(=O)/C=C/c1ccccc1	GPR151 ag 7.7 | GPR151 conf act inactive | GPR119 counter inactive
Cc1cc(N)nc(-c2ccc(C(=O)N3CCN(C)CC3)cc2)n1	GPR151 ag 8.5 | GPR151 conf act inactive | GPR119 counter inactive
NC(=O)c1ccccc1Nc1ccnc(Nc2ccc(N3CCNCC3)cc2)c1	none
CCOC(=O)C1=CN(C(C)C)C=C(C(=O)OCC)C1c1ccc(OC)cc1OC	GPR151 ag 5.4 | GPR151 conf act inactive | GPR119 counter inactive
CCCOc1ccc(C(=O)Nc2sc3c(c2C(=O)OCC)CCCC3)cc1	GPR151 ag 7.4 | GPR151 conf act inactive | GPR119 counter inactive
O=C(NCC1COC2(CCCC2)O1)c1cc(Cl)ccc1Cl (centres undefined)	none
CCCNC(=O)c1cc(NCC)nc2ccccc12	GPR151 ag 5.2 | GPR151 conf act inactive | GPR119 counter inactive
O=C1CCc2cc(NC(=O)NCCc3ccccc3)ccc2N1	none
NC(=O)c1ccc(-c2nc3ccc(C(=O)NCCOc4ccccc4)cc3s2)cc1	GPR151 ag 5.7 | GPR151 conf act inactive | GPR119 counter inactive
CCOc1cc(C2C(C(=O)OC)=CN(C(C)C)C=C2C(=O)OC)cc(Br)c1O	GPR151 ag 7.2 | GPR151 conf act inactive | GPR119 counter inactive
CC(=O)c1ccc(C(=O)Nc2ccccc2-c2nc3ccccc3[nH]2)cc1	none
